Compounds with a hit are over-represented: about 1.8% of the library has one in this group of screens.
GLP1R inv ag: inverse agonists of human GLP-1 receptor; P43220; HEK293 GLP-1R CRE-luciferase, luminescence, 24 h; GLP-1R form is constitutively active; Potency, µM (doses to about 38.3 µM), inactives show top-dose activity change, negative = inhibition, actives largely listed as inhibitors; 410,000 compounds, 1.6% hits; note: % is set by controls: 0 for no effect and ±100 for the full control effect; nearly all actives have a fitted effect of over 55% in size
Target sequence (P43220 whole entry, looked up): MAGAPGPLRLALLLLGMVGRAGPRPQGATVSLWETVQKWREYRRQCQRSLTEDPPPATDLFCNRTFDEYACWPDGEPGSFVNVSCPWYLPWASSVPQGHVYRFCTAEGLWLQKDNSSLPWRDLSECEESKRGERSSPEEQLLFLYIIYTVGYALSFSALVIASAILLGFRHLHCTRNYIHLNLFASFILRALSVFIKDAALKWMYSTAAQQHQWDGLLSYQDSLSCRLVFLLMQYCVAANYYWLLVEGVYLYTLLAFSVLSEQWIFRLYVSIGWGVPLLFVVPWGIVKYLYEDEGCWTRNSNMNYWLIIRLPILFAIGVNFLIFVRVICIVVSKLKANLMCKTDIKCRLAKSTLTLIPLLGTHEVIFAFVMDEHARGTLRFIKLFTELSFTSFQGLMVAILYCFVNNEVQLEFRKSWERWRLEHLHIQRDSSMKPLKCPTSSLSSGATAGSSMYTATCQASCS
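qHTS in 1536-well format: reporter HEK293 cells expressing constitutive GLP-1R activity in DMEM + 10% Nu serum, 24 hr with compounds at 37 deg C, luminescence read after 12 min with detection reagent.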
PTHR1 ag: PTHR1 (human) receptor agonism. Q03431. Potency, µM (top dose mostly 115 µM), for inactives: top-dose activation, actives largely listed as activators. 410,000 compounds, 0.075% hits. HEK293 GP2 PTHR1 cells, GloSensor cAMP luminescence, 1 h. AID 743266; note: nearly all actives have a fitted effect of over 55% in size
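HEK-293-derived GP2 cells expressing PTHR1 and a GloSensor cAMP reporter, 3,000/well, plated overnight, given luciferin plus IBMX (each 0.5 mM as added) for 1 h at 37 °C, then compound for 1 h at 37 °C. Luminescence was read after 15 min at room temperature.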
KAT2A inh: blocks human GCN5L2 histone acetyltransferase; GCN5L2 HAT assay, ThioGlo1 CoA-SH fluorescence; Q92830; AID 504327; 390,000 compounds, 0.21% hits; Potency, µM (titrated, usually from 58.9 µM), for inactives: at the top dose activity change, negative = inhibition, most hits filed as inhibitors; note: % is set by controls: 0 for no effect and ±100 for the full control effect
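Fluorescence readout, Ex340nm/Em540nm: ThioGlo1 (50uM final) reacts with free CoA thiol released as 20nM GCN5L2 acetylates H3(1-25) peptide (75uM) using acetyl-CoA (70uM). Compound and enzyme sat 15 min beforehand; 20 min room-temperature reaction.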
GLP-1R agonist: activates the human GLP-1 receptor | P43220 | HEK293 GLP-1R CRE-luciferase, luminescence, 4-6 h; cells express a hypersensitive GLP-1R form | Potency, µM (highest dose often 45.6 µM), for the others: at the highest dose activation, hits mostly activators | 380,000 compounds, 0.007% hits; note: % of control where 0% means no effect
RGS4 inhibitor: blocks human RGS4-accelerated GTP hydrolysis; Transcreener GDP fluorescence polarization, RGS4-accelerated GTP hydrolysis; Potency, µM (doses to about 114 µM), for the others: at the top dose activity change, negative = inhibition, most hits filed as inhibitors; 390,000 compounds, 0.039% hits; note: % is set by controls: 0 for no effect and ±100 for the full control effect; nearly all actives have a fitted effect of over 75% in size
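MLSMR compounds (23 nl, pin-transferred) preincubated 10 min at room temperature with a 500nM (2x) first reagent, then RGS4 at 900nM (2x) plus Transcreener GDP mix added; fluorescence polarization (620/688 nm) read before and after 90 min at 30 °C.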
GLP1R cytotox: cytotoxicity counter-screen for GLP-1 receptor inverse agonists; Potency, µM (highest dose often 38.3 µM), without a hit: at the top dose activity change, negative = inhibition, usual class: inhibitors; AID 624418; 410,000 compounds, 0.13% hits; HEK293 cAMP-luciferase reporter cells, luminescence, 24 h;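 note: loss of luciferase light is scored as toxicity; % is set by controls: 0 for no effect and ±100 for the full control effect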
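Step one: seed cells (200 cells/uL, DMEM with 10% Nu serum, 1% pen-strep). Step two: 12-hour incubation at 37 deg C. Step three: pin 23 nL compound, incubate 24 hr. Step four: add luciferase reagent, read luminescence 12 min later.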
The depositor's hits bear a star; i = inactive; u = inconclusive; x = no result given; [ ] = another dose, or the depositor's remark. Calls come from the whole dose curve; as a rule, active = well fitted curve in the direction sought with a large enough effect; inconclusive = small, poorly fitted or top-dose-only effect, or another doubt; inactive = no such curve, though single readings can be large; an effect the other way counts as inactive or inconclusive. Potency is the fitted concentration of half-maximal effect.

SMILES | GLP1R inv ag | PTHR1 ag | KAT2A inh | GLP-1R agonist | RGS4 inhibitor | GLP1R cytotox
CCN(CC)C(=O)Cn1c(=O)c2ccccc2n2c(=S)sc(-c3cccc(C)c3)c12 | 7% | i | -8% | 2% | 17% | 20%
Cc1ccc(S(=O)(=O)c2nc(S(C)(=O)=O)sc2NCc2ccccc2)cc1 | 7% | i | -5% | x | 19% | 11%
O=C1NC(=O)c2cc3ccccc3cc21 | 0% | i | -3% | 15% | -5% | -6%
COc1ccc(Cl)cc1NC(=O)NCC1CCN(Cc2cc(C)ccc2C)CC1 | u | -25% | -25% | -8% | -11% | u
N#CC1=C2SCN(C3CCCCC3)CN2C(=O)CC1c1ccc(Br)cc1 (stereo not given) | 13% | -4% | 35µM* | x | u | -12%
CC(C)(C)Cc1nc2ccccc2n1CCc1ccccc1 | 5µM* | -30% | -2% | 5% | 21% | -4%
CN(CC(O)COc1ccc2ccccc2c1)C1CCCCC1 (stereo not given) | 8.9µM* | i | -15% | 0% | -23% | -20%
O=C(N/N=C/c1ccc(OC(F)F)cc1OC(F)F)NC1CCCCC1 | 4.5µM* | -10% | -7% | 23% | 7% | -8%
Oc1c(CN2CCN(c3ccccn3)CC2)cc(Cl)c2cccnc12 | 0.5µM* | i | -10% | 7% | -38% | u
COc1cccc(C(=O)Nc2cc(-c3ccccc3)no2)c1 | 6% | -19% | -1% | x | -5% | 0%
CCn1c(SCC(=O)N2CCCc3ccccc32)nc2ccccc2c1=O | u | -16% | -5% | 13% | 9% | -11%
O=C(NCc1ccccn1)c1cc(Cl)ccc1OCc1ccccc1 | 3.5µM* | i | -25% | 4% | -13% | 1%
C/C1=C2/[N-]C(C(CC(N)=O)[C@@]2(C)CCC(=O)NCC(C)OP(=O)([O-])O[C@H]2[C@@H](O)[C@@H](n3cnc4cc(C)c(C)cc43)O[C@@H]2CO)[C@]2(C)N=C(/C(C)=C3N=C(/C=C4N=C1C(CCC(N)=O)C\4(C)C)[C@@H](CCC(N)=O)[C@]\3(C)CC(N)=O)[C@@H](CCC(N)=O)[C@]2(C)CC(N)=O.CC(=O)O.[Co] (stereo not given in full) | x | x | -16% | -7% | x | x
CC(C)n1ncc2c(C(=O)NCCOc3ccccc3F)cc(C3CC3)nc21 | u | -14% | -9% | 23% | -6% | -11%
Cc1ccc(CN(C(=O)c2ccc(C(C)(C)C)cc2)c2ccccn2)o1 | u | -21% | -9% | x | 22% | -10%
Cc1ccc(CNC(=O)c2c[nH]n3c(=O)c(Cc4ccc(F)cc4Cl)c(C)nc23)cc1 | u | -77% | 35µM* | x | -15% | u
c1ccc(CN=C2NN=C(c3cc4ccccc4o3)CS2)cc1 | 22% | -23% | -4% | -1% | 11% | -2%
CC(C)Cn1c(SCC(=O)N2CCCc3ccccc32)nc2ccccc2c1=O | 2.5µM* | -20% | -11% | 25% | 0% | -13%
COc1ccccc1NC(=O)c1cc2cc(Br)ccc2cc1O | 6.3µM* | -34% | -6% | -4% | -34% | 17%
Cc1cc(C)c(NC(=O)CNC(=O)CN(C)Cc2ccc(Br)s2)c(C)c1 | 6.3µM* | -25% | -5% | -7% | 17% | -5%
CCC(=O)NC(=S)Nc1cccc(Cl)c1N1CCCC1 | 5.6µM* | 1% | -17% | 9% | 0% | u
CC(C)N1CCC1(C)C(=O)Nc1ccc(-n2cccc2)cc1 (stereo not given) | u | i | x | -7% | x | 9%
CCOc1c(Br)cc(CNC2CCCCCCC2)cc1OC | 3.2µM* | 21% | 0% | -1% | -3% | 2%
CN(C)CCNC(=O)COc1ccc(C23CC4CC(CC(C4)C2)C3)cc1 | 2.8µM* | i | -17% | 8% | 5% | u
CCOC(=O)C1C(=O)NC(C(=O)OCC)(C(=O)OCC)C1C(C)CC (stereo not given) | -21% | i | x | 12% | -8% | -3%

Screening results as filed in PubChem.
